Test results published in the supplement of paper PMC12669797.
“And” between values parts separate entries of the source, which are not always exact repeats. Equal values may be shown once.

Legend:
ES2 = experiment: cell viability relative to DMSO control (MTS) (fraction of DMSO control); higher = more viable cells / less growth inhibition; conditions: 10 µM; 48 h
How it was run: (§1)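 A 367-compound […] library was tested at a final concentration of 10 µM on TOV-21G and ES2 clear cell carcinoma cells (5000 cells per well, 96-well plates, pre-grown 24 h), with control wells receiving vehicle only. Following 48 h of exposure, CellTiter 96 AQueous One Solution was used as the manufacturer directs. This MTS assay gives cell viability as a fraction of the vehicle control.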

TOV-21G = experiment: as above; conditions: 10 µM; 48 h
How it was run: as §1

SMILES	cell viability (ES2)	cell viability (TOV-21G)
O=C(Cc1ccccc1)Nc1c2c(nc3ccccc13)N(Cc1ccccc1)CC2	0.96	0.839
CNC(=O)c1ccc(N2C(=S)N(c3ccc(C#N)c(C(F)(F)F)c3)C(=O)C2(C)C)cc1F	1.14	1.18
CC[C@H](C)C(=O)O[C@H]1C[C@@H](C)C=C2C=C[C@H](C)[C@H](CC[C@@H]3C[C@@H](O)CC(=O)O3)[C@H]21 [Lovastatin]	0.595	0.792
CNC(=O)c1ccccc1Sc1ccc2c(/C=C/c3ccccn3)n[nH]c2c1 [Axitinib]	0.917	0.841
Oc1ccc(-c2nc(-c3ccc(F)cc3)c(-c3ccncc3)[nH]2)cc1	0.468	0.806
C/C=C/C=C\C=C/C(O)C(C)C(CCC(C)C1OC(=O)C=CC1C)OP(=O)(O)O (stereo not given) [Cytostatin]	0.34	0.344
Nc1ncn([C@H]2C[C@H](O)[C@@H](CO)O2)c(=O)n1 [Decitabine]	0.757	1.11
COc1cc2c(NC3CCN(C(C)C)CC3)nc(C3CCCCC3)nc2cc1OCCCN1CCCC1	0.337	0.486
CC(=O)N[C@@H](CSC(=O)[C@]1([C@@H](O)C(C)C)NC(=O)[C@H](C)[C@@H]1O)C(=O)O [Lactacystin]	0.637	0.482
COc1cc2/c(=N/c3ccc(Br)cc3F)nc[nH]c2cc1OCC1CCN(C)CC1 [Vandetanib]	0.577	0.436
CC(C)(C)c1nc2c3cc[nH]c(=O)c3c3cc(F)ccc3c2[nH]1 [JAK Inhibitor I]	0.561	0.662
C[C@@H]1C[C@H]2O[C@@H]2/C=C\C=C\C(=O)Cc2c(Cl)c(O)cc(O)c2C(=O)O1 [radicicol]	0.409	0.342
NC1=N/C(=C2/CCNC(=O)c3[nH]ccc32)C(=O)N1 [Debromohymenialdisine (DBH)]	1.25	1.12
O=CN1CCN(c2ccc(/C=C3\C(=O)Nc4ccccc43)cc2)CC1	1.13	1.2
CC(C)c1ccc2c(c1)c(SC(C)(C)C)c(CC(C)(C)C(=O)O)n2Cc1ccc(Cl)cc1	1.06	0.959
COc1ccc(Cn2ccc3ccc(C(=O)NO)cc32)cc1	0.928	0.919
C=CCNC1=C2C[C@@H](C)C[C@H](OC)[C@H](O)[C@@H](C)/C=C(\C)[C@H](OC(N)=O)[C@@H](OC)/C=C\C=C(/C)C(=O)NC(=CC1=O)C2=O	0.541	0.575
C[C@]1(O)C[C@@H](c2nc(-c3ccc4ccc(-c5ccccc5)nc4c3)c3c(N)nccn32)C1	0.62	0.875

SMILES	cell viability (ES2)	cell viability (TOV-21G)
CC1=C(/C=C/C(C)=C/C=C/C(C)=C/C(=O)O)C(C)(C)CCC1 [tretinoin]	1.01	1.51
Cc1[nH]c(/C=C2\C(=O)Nc3ccc(S(=O)(=O)N(C)c4cccc(Cl)c4)cc32)c(C)c1C(=O)N1CCN(C)CC1	0.402	0.639
NC(=O)c1ccc(-c2nc(-c3ccccn3)c(-c3ccc4c(c3)OCO4)[nH]2)cc1	1.08 and 1.11	0.993 and 1.03
O=C1NC(=O)c2c1c1c3ccccc3[nH]c1n1cncc21 [isogranulatimide]	1.12	1.47
CCOc1nc(NC(=O)Cc2cc(OC)ccc2OC)cc(N)c1C#N [JNK inhibitor VIII]	1.09	1.12
N#CC(=C(/N)Sc1ccccc1N)/C(C#N)=C(/N)Sc1ccccc1N	0.685 and 0.748	0.824 and 1.02
COC(=O)CNC(=O)C(=O)OC [Dimethyloxalylglycine]	1.23	0.917
CCOC(=O)C1=C(C)NC(=S)NC1c1cccc(O)c1 (stereo not given) [Monastrol]	0.884	0.853
OCCn1cc(-c2cnc3nnn(Cc4ccc5ncccc5c4)c3n2)cn1	1.05	1.18
COc1ccc(OC)c2c(=S)c3ccccc3[nH]c12	1.35	1.14
NC(=O)NO [Hydroxyurea]	1.21	0.811
Cc1ccc(NC(=O)c2cccc(N(C)C)c2)cc1NC(=O)c1ccc(O)cc1	0.951	0.888
COC(=O)C1=C(C)NC(C)=C(C(=O)OC)C1c1ccccc1[N+](=O)[O-] [Nifedipine]	0.911	0.741
COc1nccc(-c2c(-c3ccc(F)cc3)ncn2C2CCC(O)CC2)n1 (stereo not given)	1.14	1.06
C[C@@H]1C[C@H]2[C@@H]3CCC4=CC(=O)C=C[C@]4(C)[C@@]3(F)[C@@H](O)C[C@]2(C)[C@@]1(O)C(=O)CO [Dexamethasone]	1.01	1.29
CC(/C=C/C(=O)NO)=C\[C@@H](C)C(=O)c1ccc(N(C)C)cc1 [Trichostatin A]	0.343	0.355
CC(=O)N[C@@H](CS)C(=O)O [N-Acetyl-L-cysteine]	1.04	0.965
